# Bioassay records: PubChem, National Center for Advancing Translational Sciences (NCATS)
# Hits are enriched below; roughly 19% of the tested compounds scored in any of these assays.
# IL1B secr inh: qHTS for Inhibitors of Inflammasome Signaling: IL-1-beta AlphaLISA Primary Screen | THP-1 LPS/ATP IL-1B secretion, AlphaLISA, 16 h; hits give low values | activity change, % at 57.5 µM | hit rate 4.7% among 360,000; in the data active = activity change below about -50%; inconclusive = mostly about -30% to -49%; note: % is set by controls: 0 for no effect and ±100 for the full control effect
#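 Secreted IL-1B measured by AlphaLISA bead assay after 16 h compound exposure of THP-1 cells; compounds (final up to 57.5 uM) added 1 h before LPS (250 ng/mL) and ATP (1.25 mM) stimulation; lower signal means less secretion.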
# TDP1 cell noCPT: qHTS for Inhibitors of human tyrosyl-DNA phosphodiesterase 1 (TDP1): qHTS in cells in absence of CPT. DT40 Tdp1-/- hTDP1 cells, no CPT, ATP luminescence, 48 h. Potency, µM (highest dose often 46.2 µM), for inactives: at the top dose activity change, negative = growth inhibition, hits mostly inhibitors. hit rate 15% among 420,000. AID 686978, 2013; note: potency is the fitted concentration of half-maximal effect; % is set by controls: 0 for no effect and ±100 for the full control effect; nearly all actives have a fitted effect of over 55% in size
#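 Chicken DT40 Tdp1-/- cells complemented with human TDP1, screened without camptothecin (DMSO vehicle only), 400 cells/well. Compounds pin-transferred, cells incubated at 37 °C for at least 48 hr. Growth read as ATP-dependent luminescence (CellTiter-Glo, 30 min at RT).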
# HepG2 tox: qHTS for Inhibitors of TGF-b: Cytotox Counterscreen; AID 588856, 2011; hit rate 0.76% among 410,000; HepG2 CAGA-GFP viability, ATP luminescence, 18 h; Potency, µM (highest dose often 46.1 µM), inactives show at the highest dose activity change, negative = cytotoxicity, actives largely listed as cytotoxic; note: potency is the fitted concentration of half-maximal effect
#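 HepG2 CAGA-GFP cells (1000/well, DMEM with 1% FBS) received compound, then TGF-beta at 500 pg/mL final, and were incubated 18 hours at 37 degrees C. Viability was read by CellTiter-Glo luminescence. Media-only wells were set as complete cell-killing and DMSO as no toxicity.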
# ASM inhibitor: Inhibitors of Secretory Acid Sphingomyelinase (S-ASM): qHTS | Potency, µM (top dose mostly 57.5 µM), without a hit: at the highest dose activity change, negative = inhibition, most hits filed as inhibitors | Sphingomyelin phosphodiesterase (Homo sapiens), P17405 | hit rate 0.006% among 340,000 | placental ASM, HMU-PC fluorogenic substrate, 60 min; note: potency is the fitted concentration of half-maximal effect
# Target sequence (P17405 47-631 limits assumed): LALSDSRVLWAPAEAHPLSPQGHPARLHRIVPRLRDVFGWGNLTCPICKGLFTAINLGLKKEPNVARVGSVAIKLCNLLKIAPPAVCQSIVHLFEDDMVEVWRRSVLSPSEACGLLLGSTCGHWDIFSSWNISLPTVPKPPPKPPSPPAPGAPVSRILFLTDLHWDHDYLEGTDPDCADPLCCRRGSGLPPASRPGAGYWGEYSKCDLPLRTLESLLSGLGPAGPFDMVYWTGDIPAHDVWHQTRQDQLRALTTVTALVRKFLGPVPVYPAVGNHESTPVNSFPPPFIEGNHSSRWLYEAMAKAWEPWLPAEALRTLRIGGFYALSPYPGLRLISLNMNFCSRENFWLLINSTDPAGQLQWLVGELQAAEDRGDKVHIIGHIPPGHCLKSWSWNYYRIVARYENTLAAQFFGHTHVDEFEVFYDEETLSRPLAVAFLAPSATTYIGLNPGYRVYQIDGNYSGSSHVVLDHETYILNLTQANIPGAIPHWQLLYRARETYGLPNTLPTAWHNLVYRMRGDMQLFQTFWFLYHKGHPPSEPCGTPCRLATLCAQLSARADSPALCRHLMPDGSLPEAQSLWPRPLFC
#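 qHTS format. ASM enzyme prepared from human placenta hydrolyses the fluorogenic substrate HMU-PC0 (9 uM final) over 60 min at 37 °C after a 10 min compound preincubation.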
# DT40 TDP1 CPT: qHTS for Inhibitors of human tyrosyl-DNA phosphodiesterase 1 (TDP1): qHTS in cells in presence of CPT | chicken DT40 Tdp1-/-;hTDP1 cells + 20 nM CPT, ATP luminescence, 48 h | Potency, µM (highest dose often 46.2 µM), for inactives: top-dose activity change, negative = growth inhibition, most hits filed as inhibitors | hit rate 12% among 420,000 | AID 686979, 2013; note: potency is the fitted concentration of half-maximal effect; % is set by controls: 0 for no effect and ±100 for the full control effect; nearly all actives have a fitted effect of over 55% in size
#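 Chicken DT40 Tdp1-/- cells complemented with human TDP1, 400 cells/well, exposed to compounds plus 20 nM camptothecin for at least 48 h at 37 C; viability read as ATP content by CellTiter-Glo luminescence.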
# TGFb inhibitor: qHTS for Inhibitors of TGF-b; Potency, µM (doses to about 46.1 µM), inactives show top-dose activity, negative = inhibition, most hits filed as inhibitors; hit rate 1.2% among 410,000; HepG2 CAGA-GFP TGF-b/SMAD3 reporter, GFP fluorescence, 18 h; TGF-beta stimulated, 500 pg/mL final; note: potency is the fitted concentration of half-maximal effect; % is set by controls: 0 for no effect and ±100 for the full control effect; nearly all actives have a fitted effect of over 65% in size
#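 Inhibition was scored as loss of TGF-beta-induced (500 pg/mL final, 18 hours, 37 degrees C) GFP in HEPG2 cells carrying a CAGA-GFP reporter, in DMEM with 1% FBS. Well GFP was summed per cell; Activity was normalised to unstimulated and stimulated DMSO wells, then concentration-response fitting.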
# Active calls of the source: *; u = inconclusive; x = no result shown; [ ] = remark or other dose. Unless noted, calls come from the whole dose curve; as a rule, active = well fitted curve in the direction sought with a large enough effect; inconclusive = small, poorly fitted or top-dose-only effect, or another doubt; inactive = no such curve, though single readings can be large; an effect the other way counts as inactive or inconclusive.
SMILES,IL1B secr inh,TDP1 cell noCPT,HepG2 tox,ASM inhibitor,DT40 TDP1 CPT,TGFb inhibitor
Cc1cc(C)c[n+](CC(=O)c2ccc(-c3ccccc3)cc2)c1,-7,u,-41%,5%,18µM*,u
Cc1cccc(N2CCN(C(=O)C3CCN(S(=O)(=O)c4cn(C)cn4)CC3)CC2)c1C,x,u,-18%,x,u,0%
COc1ccc(CCNC(=O)C2CCCN(S(=O)(=O)c3ccc4c(c3)oc(=O)n4C)C2)cc1OC (configuration not stated),x,u,-3%,x,-28%,-17%
CCCN(CCC)CCNC(=O)c1cc2c(-c3ccccc3F)nn(C)c2s1,-92*,u,-22%,-6%,u,u
O=C(NCC1CCCCC1)c1cccc(-c2ccc(O)cc2)c1,-53*,21µM*,-78%,-15%,u,13µM*
CC(=O)c1cnn(-c2ccccc2)c1C,11,6%,3%,0%,8%,-2%
COc1ccc(CCC(=O)N/N=C\c2cccs2)cc1,-4,5%,18%,7%,-23%,-2%
COc1ccc(NCc2ccc([N+](=O)[O-])s2)c(OC)c1,-8,u,-20%,3%,16µM*,-14%
O=C(COC(=O)C12CC3CC(CC(O)(C3)C1)C2)Nc1cccc(Br)c1,-11,-24%,-6%,-1%,u,0%
CC(C)CN(CC(C)C)c1nc(-c2ccc(Cl)cc2)nc2ccccc12,x,x,-3%,x,x,22%
COc1ccc(S(=O)(=O)N2CCC(C(=O)Nc3cc(C(F)(F)F)ccc3Cl)CC2)cc1,x,16µM*,-20%,x,u,u
COC(=O)C1=C(C)NC2=C(C(=O)CC(C)(C)C2)C1c1ccccn1 (configuration not stated),20,-3%,22%,422%,2%,-22%
O=C1CN(C(=O)c2ccc(Br)o2)C(c2ccc(F)cc2)c2cc(Cl)ccc2N1 (configuration not stated),-6,u,-1%,u,16µM*,u
CCc1ccc(CN(C(=O)Nc2cccc(Cl)c2)c2ccccn2)cc1,x,u,-17%,x,18µM*,-21%
COc1cc(NCc2ccccc2)c2ncn(C(C)C)c2c1,-29,-28%,-17%,5%,u,-29%
CC(=O)c1nn(-c2ccccc2)cc1C(=O)c1cccc(Br)c1,6,-19%,-29%,-1%,-28%,-6%
Cc1ccccc1C(=O)Nc1nc2nc(C)c(C)c(=O)n2[nH]1,x,-20%,-2%,x,7%,3%
Cn1c(SCc2ccccc2)nc(N)c(N=O)c1=O,u,15µM*,10µM*,10%,u,u
Cc1cccc2c1N(CCOc1ccccc1Cl)C(=O)C2=O,-8,2.6µM*,0%,-1%,2.6µM*,0%
Cc1nc(C)c(-c2csc(Nc3cccc(O)c3)n2)s1,u,23µM*,-8%,-9%,u,-6%
S=C(NCCc1ccccc1)N/N=C/c1ccc(Cl)cc1,-2,u,-68%,-14%,u,u
CCOC(=O)c1c(-c2ccc(C)o2)csc1NC(=O)CN1CCCCC1,u,21µM*,8%,-2%,u,u
CN1OC[C@@H]2CN(C(=O)CCc3ccccc3)[C@H](c3ccc(N4CCCCC4)cc3)C[C@@H]21,-15,u,-32%,x,u,-26%
CC(C)[C@H](NC(=O)C1CCN(S(=O)(=O)c2ccccc2)CC1)C(=O)NCc1ccco1,4,16%,-7%,-1%,-2%,-2%
Cc1cc(C)c2c(-n3cccc3)c(C(=O)NCCc3ccc(Cl)cc3)sc2n1,x,u,2%,x,-16%,-12%
SMILES,IL1B secr inh,TDP1 cell noCPT,HepG2 tox,ASM inhibitor,DT40 TDP1 CPT,TGFb inhibitor
CC1=C(C(=O)N2CCCCCC2)CC(CC(=O)NCc2cccc3ccccc23)C(=O)N1CCC1=CCCCC1 (configuration not stated),-63*,u,x,x,u,x
CCCCNC(=O)C(CC)n1c(SCc2cccc(F)c2)nc2ccncc21 (configuration not stated),x,u,0%,x,10µM*,-2%
C#CCNC(=O)c1ccc2sc([C@H]3C[C@H](O)[C@@H](CO)O3)nc2c1,107,-9%,3%,x,-8%,0%
Cc1ccc(N2CCN(CCCN3C(=O)C4CCCN4C3=O)CC2)cc1 (configuration not stated),0,-1%,-36%,4%,-25%,u
CC(=O)Nc1ccc(S(=O)(=O)N2CCN(C(=O)N3CCOCC3)CC2)cc1,19,-17%,7%,4%,-6%,5%
COCCn1nnnc1CN1CCN(C(=O)c2ccco2)CC1,2,-5%,4%,-4%,0%,1%
O=C(NNc1cccc(Cl)n1)c1ccccc1CC[N+](=O)[O-],-9,u,-9%,-4%,10µM*,0%
NC(=O)[C@@H]1CCCN1Cc1nc(-c2ccc(C(F)(F)F)cc2)no1,9,u,-4%,2%,u,-3%
COC(=O)c1ccc(S(=O)(=O)N2CCC(C(N)=O)CC2)n1C,5,-2%,0%,0%,-17%,-1%
CCC(C(=O)NC1CCCCC1)n1c(SCc2cccc(C)c2)nc2ccncc21 (configuration not stated),-21,u,-35%,-3%,26µM*,13µM*
